Results taken from PubChem BioAssay (NCI).
This is part of a sample that, as a whole, favours compounds with a hit. Of some 79,000 tested, about 15% had one in any assay. Unmarked numbers belong to inactive results. Activity calls are given as the source filed them. Cut-off read from the data, not from the text of the source: active = growth inhibition above about 70%; inactive = the rest.

Assay: NCI Yeast Anticancer Drug Screen. Data for the mlh1 rad18 strain (AID 175)
Conditions: S. cerevisiae mlh1 rad18 strain growth inhibition; at 50.0 µM; hits give high values
Outline: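 Inhibition values reflect reduced growth of mutant yeast versus vehicle-treated controls following compound exposure; the mutations affect DNA damage repair.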

Row | SMILES | growth inhibition
1 | CCCNC(=O)OCc1ccc(NCCN(CC)CC)c2c(=O)c3ccccc3sc12 | 1.05%
2 | COc1cc(C(c2cc3c(cc2O)OCO3)N2CCCCC2)cc(OC)c1OC (stereo not given) | 62.6%
3 | Cc1cc2c(cc1Cl)Sc1nnc(C)n1S2(=O)=O | 75.6% (active)
4 | O=C(Oc1cccc2cccnc12)c1ccccc1 | 95.2% (active)
5 | CCCCCCN(CCCCCC)CCC(=O)c1ccc2cc(Br)c3ccccc3c2c1 | 97.7% (active)
6 | Cc1c2cc(Cl)ccc2cc2c1ccc1ccccc12 | 98.5% (active)
7 | O=C1OC(CCCl)(c2ccccc2)CC1CN1CCOCC1 (stereo not given) | 73.6% (active)
8 | CCOC(=N)CCCSSc1ccc(N=[N+]=[N-])cc1 | 99.2% (active)
9 | Cc1[nH]c2ccccc2c1/C=C1\C(=O)C2CCC1C2 (stereo not given) | 86.9% (active)
10 | O=C(O)c1ccc2c3c(ncnc13)-c1ccccc1C2=O | 74.6% (active)
11 | CCNCCNc1cc(O)c2c(c1O)C(=O)c1ccccc1C2=O | 91.7% (active)
12 | Nc1nc(N)c2nc(CNc3ccc(C(=O)NC(CCC(=O)O)C(=O)O)cc3)cnc2n1 (stereo not given) | 83.5% (active)
13 | COc1ccccc1OC(=O)Oc1ccccc1OC | 50%
14 | NNC(=O)c1c(SCc2ccccc2)nc2c3ccccc3ccn12 | 81.3% (active)
15 | N#CC1Oc2ccccc2N1C(=O)c1ccccc1 (stereo not given) | 64.3%
16 | O=C1C2=Cc3ccccc3CCN2c2ccccc21 | 83.1% (active)
17 | Cc1cc([N+](=O)[O-])cc(Cl)c1O | 80% (active)
18 | Cc1c(Cl)cccc1N=NC(=O)NNc1cccc(Cl)c1C | 81.5% (active)
19 | CCC[CH2][Sn]1([CH2]CCC)[O]C(=O)CN=Cc2c(ccc3ccccc23)[O]1 | 91.7% (active)
20 | Oc1ccc(/C=N/NC(=S)Nc2ccccc2)nc1 | 84.2% (active)

Row | SMILES | growth inhibition
21 | CN(C)COC(=S)SCN(C)C | 98.2% (active)
22 | Cc1cc2cc3c(c(C(=O)O)c2o1)C(=O)c1ccc2ccccc2c1C3 | 99.4% (active)
23 | O=C1CC(=S)NC(=S)N1 | 40.2%
24 | O=[N+]([O-])c1cc(I)c(O)c(/C=N/NS(=O)(=O)c2ccc(Cl)cc2)c1 | 91.8% (active)
25 | CCC1CCC(CC)C1=O (stereo not given) | 43.2%
26 | Cc1cc(O)c2c(c1)C(=O)c1c(c(O)cc(O)c1-c1c(O)cc(O)c3c1C(=O)c1cc(C)cc(O)c1C3=O)C2=O | 59.1%
27 | CCC(=O)Sc1ccccc1C(=O)Nc1ccc(Cl)cc1 | 85.2% (active)
28 | COc1cccc(CC2N(S(=O)(=O)c3ccc(C)cc3)CCC23C(=O)Nc2ccccc23)c1OC (stereo not given) | 92.2% (active)
29 | Cc1occc1C(=S)Nc1ccc(Cl)c(C(=O)OCC(C)C)c1 | 41.3%
30 | CCOC(=O)c1ccc([N+](=O)[O-])o1 | 83.7% (active)
31 | Nc1ccc(S(=O)(=O)O)c2cccc(S(=O)(=O)O)c12 | -12.9%
32 | Cn1c2ccccc2c2nnc(N/N=C/c3ccccn3)nc21 | 96.4% (active)
33 | C#CC(NCCC(C)CC(C)(C)C)C(C)C (stereo not given) | 65.2%
34 | C/C(=N/Nc1ccccc1)C(=O)O | 97.2% (active)
35 | CCCCCCCCCCCCCCOC(=O)C(N)Cc1ccc(O)cc1 (stereo not given) | 98.8% (active)
36 | O=C(Nc1ccc(S(=O)(=O)NC2CCCCC2)cc1)OCc1ccccc1 | 54.6%
37 | NC1CCCCC1N.O=S(=O)([O-])CCCN1CCN(CCO)CC1.O=S(=O)([O-])CCCN1CCN(CCO)CC1.[Pt+4] | 24.4%
38 | CCCCCCCNc1ccc2c(cc1=O)C(NC(C)=O)CCc1cc(OC)c(OC)c(OC)c1-2 (stereo not given) | 7.55%
39 | Cc1ccc(NC(=O)c2cc3ccccc3c(N=Nc3cc(S(=O)(=O)O)ccc3O)c2O)c(C)c1 | 80.8% (active)
40 | O=C(O)/C(Cl)=C(\Cl)C(=O)Nc1cccc(C(F)(F)F)c1 | 99.5% (active)
